The panel holds about 79,000 compounds, 15% with a hit somewhere; the sample as a whole holds those more often. Calls of active or inactive are those of the source. Rule as the data show it: active = growth inhibition above about 70%; inactive = the rest.
Assays:
[1] = NCI Yeast Anticancer Drug Screen. Data for the rad52 strain (AID 147);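 also: 0% = growth of vehicle-treated control cultures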; details: S. cerevisiae rad52 mutant growth inhibition, stronger effect = higher value
In short: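 Genetically altered yeast (DNA damage repair defect) treated with compound; inhibition calculated relative to vehicle.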

[2] = NCI Yeast Anticancer Drug Screen. Data for the wt1 strain (AID 149);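 also: 0% = growth of vehicle-treated wt1 cultures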; details: S. cerevisiae wt1 strain (SPY 50644) growth inhibition, stronger effect = higher value
In short: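 Using yeast strain wt1, compound-induced growth inhibition was determined against vehicle-treated cultures.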

[3] = NCI Yeast Anticancer Drug Screen. Data for the rad50EPP+ strain (AID 151);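 also: 0% = growth of vehicle-treated control cultures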; details: S. cerevisiae rad50 mutant strain, stronger effect = higher value
In short: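 Strain rad50EPP+; compound exposure; % growth inhibition vs vehicle.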

[4] = NCI Yeast Anticancer Drug Screen. Data for the mgt1 strain (AID 153); details: S. cerevisiae mgt1 mutant growth inhibition, stronger effect = higher value
In short: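 Read-out: yeast growth inhibition vs vehicle control. Strain mgt1, drawn from a panel altered in DNA damage repair or cell cycle control.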

[5] = NCI Yeast Anticancer Drug Screen. Data for the rad50 strain (AID 155);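 also: 0% = growth of vehicle-only cultures of the same strain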; details: S. cerevisiae rad50 strain growth inhibition, stronger effect = higher value
In short: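 Relative growth inhibition (compound vs vehicle) was measured in yeast with a defined repair-gene alteration.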

[6] = NCI Yeast Anticancer Drug Screen. Data for the mec2-1 strain (AID 157); details: S. cerevisiae mec2-1 strain, stronger effect = higher value
In short: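 Cells of the genetically defined mec2-1 yeast strain are incubated with test compound. Inhibition of growth is calculated against vehicle-treated controls.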

[7] = NCI Yeast Anticancer Drug Screen. Data for the rad14 strain (AID 159);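 also: 0% = growth of vehicle-treated control cultures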; details: S. cerevisiae rad14 strain growth inhibition, stronger effect = higher value
In short: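 Screen for anticancer potential: a yeast strain altered in DNA damage repair is grown with compound, and reduced growth is quantified against vehicle controls.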

[8] = NCI Yeast Anticancer Drug Screen. Data for the sgs1 mgt1 strain (AID 161);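 also: 0% = growth of cultures given vehicle only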; details: S. cerevisiae sgs1 mgt1 strain, stronger effect = higher value
In short: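 Inhibition of yeast growth, normalised to vehicle-treated controls, is reported for a strain bearing genetic alterations in DNA damage repair.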

[9] = NCI Yeast Anticancer Drug Screen. Data for the CLN2oe strain (AID 163);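 also: 0% = growth of vehicle-only control cultures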; details: S. cerevisiae CLN2oe strain, stronger effect = higher value
In short: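 Strain altered in cell-cycle control, incubated with compound; growth compared to solvent-treated controls.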

[10] = NCI Yeast Anticancer Drug Screen. Data for the cln2 rad14 strain (AID 165);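 also: 0% = growth equal to vehicle treated cultures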; details: S. cerevisiae cln2 rad14 strain, stronger effect = higher value
In short: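 The screen exposed genetically defined yeast (cln2 rad14) to test compounds and scored growth inhibition relative to vehicle-treated controls.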

[11] = NCI Yeast Anticancer Drug Screen. Data for the bub3 strain (AID 167); details: S. cerevisiae bub3 mutant strain, stronger effect = higher value
In short: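 Screening used yeast with an engineered genetic alteration affecting cell cycle control. Compound-exposed cultures were compared with vehicle cultures, and reduced growth was taken as inhibition.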

[12] = NCI Yeast Anticancer Drug Screen. Data for the wt2 strain (AID 169);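 also: 0% = growth of vehicle-treated yeast cultures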; details: S. cerevisiae wt2 strain growth inhibition, stronger effect = higher value
In short: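 Steps: yeast strain treated with compound; growth recorded; inhibition calculated relative to cultures given vehicle alone.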

[13] = NCI Yeast Anticancer Drug Screen. Data for the mlh1 strain (AID 171);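 also: 0% = growth of vehicle-treated control cultures of the same strain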; details: S. cerevisiae mlh1 strain growth inhibition, stronger effect = higher value
In short: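 Yeast screen: mutant strain plus compound, growth scored against vehicle control wells.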

[14] = NCI Yeast Anticancer Drug Screen. Data for the mlh1 rad18 strain (AID 175); details: S. cerevisiae mlh1 rad18 strain growth inhibition, stronger effect = higher value
In short: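 Compound-treated yeast growth, normalised to vehicle controls. Strain bears defined DNA repair mutations.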

[15] = NCI Yeast Anticancer Drug Screen. Data for the rad18 strain (AID 177); details: S. cerevisiae rad18 mutant growth inhibition, stronger effect = higher value
In short: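 Inhibition values reflect reduced yeast growth compared with vehicle-treated controls, using a strain engineered with a DNA damage repair defect.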

[16] = at 5.0 µM (retest, dose inferred, filed as 0.5)
[17] = at 50.0 µM (retest, dose inferred, filed as 5.0)

Measured: growth inhibition

C[CH2][Sn]1([CH2]C)[O]C2C(O)OC(CO)C(O)C2[O]1 (stereo not drawn)
active: [1]; at 100.0 µM 76% | [6]; [17] 75% | [6]; at 50.0 µM 80.5% | [8]; [17] 71% | [12]; at 100.0 µM 82% | [14]; [17] 88% | [14]; at 50.0 µM 72.5% | [15]; at 100.0 µM 73%
inactive: [1]; at 1.2 µM 0% | [1]; at 3.7 µM 10% | [1]; at 11.0 µM 19% | [1]; at 33.0 µM 29% | [2]; at 1.2 µM -8% | [2]; at 3.7 µM -15% | [2]; at 11.0 µM -9% | [2]; at 33.0 µM -2% | [2]; at 100.0 µM 61% | [3]; at 1.2 µM -8% | [3]; at 3.7 µM -21% | [3]; at 11.0 µM -34% | [3]; at 33.0 µM -23% | [3]; at 100.0 µM -17% | [4]; at 1.2 µM -19% | [4]; at 3.7 µM -21% | [4]; at 11.0 µM -3% | [4]; at 33.0 µM 2% | [4]; at 100.0 µM 69% | [5]; at 1.2 µM 12% | [5]; at 3.7 µM 12% | [5]; [16] 17% | [5]; at 11.0 µM -7% | [5]; at 33.0 µM 4% | [5]; [17] 67% | [5]; at 50.0 µM 33.5% | [5]; at 100.0 µM 66% | [6]; at 1.2 µM 10% | [6]; at 3.7 µM 4% | [6]; [16] 8% | [6]; at 11.0 µM 4% | [6]; at 33.0 µM 24% | [6]; at 100.0 µM 67% | [7]; at 1.2 µM 1% | [7]; at 3.7 µM -4% | [7]; at 11.0 µM 2% | [7]; at 33.0 µM -5% | [7]; at 100.0 µM 15% | [8]; [16] 22% | [8]; at 50.0 µM 53.5% | [9]; at 1.2 µM -53% | [9]; at 3.7 µM -73% | [9]; at 11.0 µM -69% | [9]; at 33.0 µM -100% | [9]; at 100.0 µM 45% | [10]; [16] -1% | [10]; [17] 37% | [10]; at 50.0 µM 63.6% | [11]; at 1.2 µM 3% | [11]; at 3.7 µM 4% | [11]; [16] 6% | [11]; at 11.0 µM 10% | [11]; at 33.0 µM 8% | [11]; [17] 69% | [11]; at 50.0 µM 55.6% | [11]; at 100.0 µM 63% | [12]; at 1.2 µM -58% | [12]; at 3.7 µM -42% | [12]; at 11.0 µM -27% | [12]; at 33.0 µM 15% | [13]; at 1.2 µM -2% | [13]; at 3.7 µM -2% | [13]; at 11.0 µM -4% | [13]; at 33.0 µM -12% | [13]; at 100.0 µM 39% | [14]; [16] 26% | [15]; at 1.2 µM 11% | [15]; at 3.7 µM 0% | [15]; at 11.0 µM 8% | [15]; at 33.0 µM 23%

— PubChem BioAssay (NCI)
